PubChem BioAssay AID1347076 (National Center for Advancing Translational Sciences (NCATS), 2019)
In all, about 400,000 compounds went through this assay and about 13,000 (3.2%) were called active. Not shown: some 18% with an inconclusive outcome. The sample holds actives, similar compounds and a random draw of the others, so the mix is not that of the screen. Unmarked numbers belong to inactive results. Calls come from the whole dose curve; as a rule, active = well fitted cell-killing curve with a large enough effect; inconclusive = small, poorly fitted or top-dose-only effect, or effect the other way; inactive = flat fitted curve, though single readings scatter.

experiment: qHTS assay for MDR1-selective chemotherapeutics: Primary screen using the drug-selected MDR subline cells KB-V1; details: KB-V1 MDR cells viability, CellTiter-Glo, 72 h; series mostly up to 46.1 µM; activity change, negative = cytotoxicity: at the top concentration; note: nearly all actives have a fitted effect of over 60% in size
How it was run: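 Compound-treated KB-V1 multidrug-resistant cells, 72 h, 37 degrees C; viability by CellTiter-Glo. Fitted qHTS curves give the values.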
% is set by controls: 0 for no effect and ±100 for the full control effect; potency is the fitted concentration of half-maximal effect.

Row | SMILES | activity change, negative = cytotoxicity [%] | Potency
1 | Cc1ccc(N2C(=O)S/C(=C/c3cn(C)c4ccccc34)C2=O)cc1 | 2.62 | –
2 | COc1ccc(/C=C(/CC(=O)Nc2ccc(C)cc2)c2nc3ccccc3s2)cc1 | 7.41 | –
3 | CC(=C/c1ccccc1)/C=N/NC(=O)c1cc(C)oc1C | – | 14.6 µM (active)
4 | O=C(COc1ccc(Br)cc1F)NC1CCN(Cc2ccccc2)CC1 | -5.46 | –
5 | COC(=O)c1ccc2nc(-c3ccc(F)cc3)c(Cc3ccc(C)cc3)n2c1 | – | 9.2 µM (active)
6 | O=C1Nc2ccccc2NC(c2ccc3c(c2)OCO3)=C1N(Cc1ccc(F)cc1)C(=O)c1ccco1 | 0 | –
7 | COc1ccc(CCNC(=O)c2cc(-c3ccc4c(c3)OCO4)on2)cc1OC | -20.7 | –
8 | CC(=O)c1ccc(NC(=O)c2ccc3c(Cl)c4c(nc3c2)CCCC4)cc1 | – | 16.4 µM (active)
9 | COc1ccc(Cl)cc1-c1cc(C(=O)Nc2cc(OC)c(OC)c(OC)c2)[nH]n1 | -24.4 | –
10 | CCCCCn1c(=O)[nH]c2cc(C(=O)Nc3ccc(F)cc3)ccc2c1=O | -4.83 | –
11 | COc1ccc2nc(-c3ccccn3)ccc2c1 | -15.3 | –
12 | CC(C)Oc1ccc(CCc2n[nH]c(=S)n2Cc2ccccc2)cc1 | – | 16.4 µM (active)
13 | Cn1c(=O)nc2n(-c3ccc(Br)cc3)c3cccc(Cl)c3cc-2c1=O | -4.35 | –
14 | Cc1cccc(-n2c(=O)c3c(C)c(C)sc3n(CC(N)=O)c2=O)c1 | 7.39 | –
15 | CC1(C)NC(=O)N(CC(=O)Nc2ccc(-c3ccccc3)cc2)C1=O | 6.88 | –
16 | COc1ccc(-c2ccc3ncnc(NCc4cccs4)c3c2)cc1OC | 12.9 | –
17 | Fc1ccc(-n2ncc3c(Nc4ccc(Oc5ccccc5)cc4)ncnc32)cc1 | 0 | –
18 | CNS(=O)(=O)c1ccc2c(c1)[nH]c(=S)n2C | 8.16 | –
19 | Cc1ccccc1CNC(=O)CSc1nnc(C)c2c(C)n(-c3ccccc3)nc12 | -1.14 | –
20 | Cc1ccc(Cn2c(=O)n(CCCC(=O)NCc3ccccc3Cl)c(=O)c3ccccc32)cc1 | -1 | –
21 | COc1ccc(CCNC(=O)Cc2ccc(C)cc2)cc1OC | -23.9 | –
22 | C=CCc1ccc(OCCOc2cccc(/C=N/n3cnnc3)c2)c(OC)c1 | -18.5 | –
23 | COC(=O)c1ccc2nc(-c3cccc(Br)c3)c(Cc3ccc(OC)cc3C)n2c1 | -3.51 | –
24 | CCC(C)C(CO)NC(=O)/C=C/[C@H]1O[C@@H](n2cnc3c(NC(=O)c4ccccc4)ncnc32)[C@H](O)[C@@H]1O (stereo partly specified) | 0 | –
25 | Cc1cc(C)c2c(=O)n3c(nc2c1)C(CC(C)C)NC(=O)c1cc2ccccc2cc1-3 (stereo unspecified) | -6.74 | –
26 | COc1ccccc1NC(=O)C1=C(C)Nc2nc3ccccc3n2C1c1cccs1 (stereo unspecified) | – | 5.8 µM (active)

Row | SMILES | activity change, negative = cytotoxicity [%] | Potency
27 | COc1cc(C(O)c2nc(-c3cccc(C(=O)O)c3)cs2)ccc1F (stereo unspecified) | 0 | –
28 | O=C(Nc1ccc(N2CCOCC2)cc1)c1cccc2c(-c3ccc(F)c(F)c3)coc12 | -1.2 | –
29 | Cc1ccc(S(=O)(=O)Nc2nc(C)cc(-n3nc(C)cc3C)n2)cc1 | 2.01 | –
30 | Cc1ccc(S(=O)(=O)N2CCOCC2)cc1C(=O)NC(=S)N(Cc1ccccc1)C(C)C | – | 11.6 µM (active)
31 | CSCCC(NC(N)=O)C(=O)N(C)CC(=O)Nc1ccc(C)cc1 (stereo unspecified) | 1.58 | –
32 | CCOC1=C2CN(S(=O)(=O)c3ccc(C)cc3)[C@H](c3cccs3)C[C@H]2[C@H]2C(=O)N(c3ccccc3)C(=O)[C@H]2C1 | 14.3 | –
33 | Cc1cc2nc(NC(=O)c3ccc(S(=O)(=O)N4CCOCC4)cc3)sc2cc1C | 0 | –
34 | CNC(=O)C1CN(C(=O)c2cccc(S(=O)(=O)N3CCc4ccccc43)c2)c2ccccc2O1 (stereo unspecified) | -22.8 | –
35 | C[C@@H]1CN([C@@H](C)CO)S(=O)(=O)c2ccc(-c3ccc(C(=O)N(C)C)cc3)cc2O[C@@H]1CN(C)Cc1ccccc1C(=O)O | 15.8 | –
36 | Cc1ccc(-c2n[nH]c(=S)n2/N=C/c2cc3c(cc2[N+](=O)[O-])OCO3)cc1 | – | 8.2 µM (active)
37 | COc1ccccc1Cc1c(-c2ccc(Cl)cc2)nc2ccc(Cl)cn12 | -5.46 | –
38 | COC(=O)c1ccc(NC(=O)c2cc(Cl)ccc2OC)cc1 | 19.9 | –
39 | Cc1cccc(C)c1NC(=O)CN1CCN(c2ccc(F)cc2)CC1 | 0 | –
40 | Cn1nnc2c(N3CCN(c4ccccc4)CC3)ncnc21 | -12.8 | –
41 | Cc1ccc(NC(=O)Nc2nnc(-c3ccncc3)s2)cc1 | -5.82 | –
42 | COc1ccc(C(CNC(=O)c2ccc(OCc3cscn3)cc2)N2CCCC2)cc1 (stereo unspecified) | -28.3 | –
43 | CC1CCC2(CC1)NC(=O)N(CC(=O)NCc1ccco1)C2=O (stereo unspecified) | 11.2 | –
44 | COc1cc(S(=O)(=O)N2CCN=C2c2ccccc2)ccc1Cl | – | 16.4 µM (active)
45 | COc1cc(OC)c(NC(=O)c2nc(-c3ccncc3)no2)cc1Cl | 7.86 | –
46 | COCCNc1nc(-n2nc(C)cc2C)nc2sc3c(c12)CCCC3 | – | 9.2 µM (active)
47 | CC(C)Sc1oc(-c2cccs2)nc1S(=O)(=O)c1ccc(Cl)cc1 | -19.7 | –
48 | COc1ccc(-n2nnc(-c3nsc(NC(=O)c4ccc(C)c(C)c4)n3)c2C)cc1Cl | 0.0477 | –
49 | O=C(Nc1ccc(Br)cc1)c1ccc(Br)c(S(=O)(=O)NCc2ccccc2)c1 | – | 13 µM (active)
50 | Cn1c(=O)n(C)c2cc(S(=O)(=O)N3CCCc4ccccc43)ccc21 | – | 8.2 µM (active)
51 | Cc1ccc2nc(-c3cccnc3)c(NC3CCCC3)n2c1 | – | 2.59 µM (active)
52 | COCCNC(=O)CSc1nc(N)c(NC(=O)c2ccco2)c(=O)[nH]1 | -3.82 | –

Row | SMILES | activity change, negative = cytotoxicity [%] | Potency
53 | O=C(Nc1nc2ccc([N+](=O)[O-])cc2s1)c1ccc(S(=O)(=O)N2CCCc3ccccc32)cc1 | – | 1.03 µM (active)
54 | CC(C)Oc1cc(F)ccc1-c1cc(C(=O)Nc2cccc(Cl)c2)[nH]n1 | 0 | –
55 | COc1ccc(NC(=O)N2CCCC(c3nc(-c4ccc(F)cc4)no3)C2)cc1 (stereo unspecified) | -24.7 | –
56 | CCCCCOC(=O)NCCOC(=O)Nc1ccc(C(=O)OCC)cc1 | – | 16.4 µM (active)
57 | N#C/C(=C\c1ccc(-c2cccc([N+](=O)[O-])c2)o1)C(=O)NCCN1CCOCC1 | -8.35 | –
58 | COc1cc(C(=O)NNC(=O)c2ccc(S(=O)(=O)N3CCCCC3)cc2)cc(OC)c1OC | 14.7 | –
59 | COc1ccc(S(=O)(=O)N2CCC(C(=O)NCCC(=O)NCCc3cccc(F)c3)CC2)cc1 | 15.5 | –
60 | CCCc1nc2ccccc2c(=O)n1/N=C/c1ccc(O)c(O)c1 | -23.5 | –
61 | CCOC(=O)N1CCN(S(=O)(=O)c2ccc(OC)cc2)CC1 | -6.07 | –
62 | Cc1ccc(OCCSc2nc(-c3cccs3)nc3cc(=O)[nH]n23)cc1Cl | -5.26 | –
63 | COc1ccc(Cl)cc1NC(=O)CSc1nc2ccccc2c2nc(-c3ccccc3)nn12 | 2.49 | –
64 | COc1ccc(CNC(=O)[C@H](Cc2c[nH]c3ccccc23)NC(C)=O)cc1OC | -5.89 | –
65 | COc1ccc2c(c1)O/C(=C\c1ccccc1O)C2=O | 5.61 | –
66 | O=C(Nc1ccc2c(c1)OCCO2)C(C1CC1)N1CCC(Cc2ccccc2)CC1 (stereo unspecified) | 6.42 | –
67 | COC(=O)[C@]12CCCCC=C1N(Cc1ccc3c(c1)OCO3)C(=O)[C@H](CC(=O)NCc1cccs1)C2 | -26.6 | –
68 | OC(CBr)CN1CCCCC1 (stereo unspecified) | 6.25 | –
69 | COc1ccc(C2NC(=O)N(C)C3=C2C(=O)N(c2ccc(C(=O)O)cc2)C3)cc1 (stereo unspecified) | 5.43 | –
70 | Cc1cccc2c1-c1sc(C(=O)Nc3ccc(F)cc3F)cc1CO2 | 2.92 | –
71 | Cc1cc2cc(CN(Cc3cccs3)Cc3nnnn3CC3CCCO3)c(=O)[nH]c2cc1C (stereo unspecified) | -10.7 | –
72 | O=C(NC(=O)c1ccccc1)Nc1ccccc1O | 13.8 | –
73 | COc1ccc(C(C#N)=C2C=CC(=NO)c3ccccc32)cc1 | – | 1.3 µM (active)
74 | Cc1ccc(/C=N/NC(=O)CSc2nc3ccccc3o2)cc1 | 5.24 | –
75 | CCNC(=O)C1(C)CCN(Cc2ccc(C(=O)OCC)o2)C1 (stereo unspecified) | 2.24 | –
76 | C[C@@H]1CN([C@H](C)CO)C(=O)CCCn2cc(nn2)CO[C@H]1CN(C)S(=O)(=O)c1ccc(Oc2ccccc2)nc1 | -17.3 | –
77 | O=C(O)C1CCCCC1C(=O)Nc1ccc(Cl)cc1 (stereo unspecified) | 15 | –
78 | COC(=O)Cc1[nH]n(-c2nc3ccccc3s2)c(=O)c1C(C)=Nc1ccc(OC)cc1 | – | 9.2 µM (active)

Row | SMILES | activity change, negative = cytotoxicity [%] | Potency
79 | CC1(C(=O)NCc2ccccc2)CN(S(C)(=O)=O)CC(=O)N1CC(F)(F)F (stereo unspecified) | 5.12 | –
80 | Cc1cccc(C=CC(=O)c2ccc(Cl)cc2)c1 | -4.15 | –
81 | Cc1ccc(CC2(C)C(=O)Nc3ccc(OC(F)(F)F)cc32)cc1 (stereo unspecified) | 2.43 | –
82 | CCc1nc2c(=O)[nH]cnc2o1 | 19.1 | –
83 | CCCCCc1c(-c2ccc(OC)c(OC)c2)ncn1CCc1ccccc1OC | – | 14.6 µM (active)
84 | Cc1ccc(NS(=O)(=O)c2ccc(N/N=C/c3ccccc3OCC(=O)O)c([N+](=O)[O-])c2)c(C)c1 | 11 | –
85 | CCCC(=O)Nc1cc(OCC)c(NC(=O)NC2CCCCC2)cc1OCC | -2.62 | –
86 | CCn1c(NCCc2ccc(OC)c(OC)c2)nc2c1c(=O)n(C)c(=O)n2C | – | 4.61 µM (active)
87 | CCc1nn(CC(=O)Nc2cccc(C)c2C)c(=O)c2cc3sccc3n12 | 2.25 | –
88 | Cc1ccc2[nH]c(=O)c(CN(CC3COCCO3)C(=O)Nc3ccccc3C)cc2c1 (stereo unspecified) | -18.7 | –
89 | O=C(NC1CCCC1)C(c1ccc(Cl)cc1)N(C(=O)c1csnn1)C1CC1 (stereo unspecified) | -1.08 | –
90 | COc1ccc(C)cc1S(=O)(=O)N1CCN(S(=O)(=O)c2cc(C(=O)O)ccc2C)CC1 | -2.45 | –
91 | CCOC(=O)c1c(-c2ccc(OC)cc2)oc2ccc(OCc3ccc(C(=O)OC)cc3)cc12 | 1.92 | –
92 | O=C(NC1C2CC3CC(C2)CC1C3)c1ccc(N2CCNCC2)c([N+](=O)[O-])c1 (stereo unspecified) | -24.8 | –
93 | CCOc1ccc(S(=O)(=O)N2CCN(C(=S)NCC3CCCO3)CC2)cc1 (stereo unspecified) | -3.32 | –
94 | Cn1c(=O)n(CCc2ccccc2)c(=O)c2c1nc1n2CCCN1c1ccccc1 | 8.2 | –
95 | CSc1ncnc2c1ncn2CCCNCc1cccs1 | -11.8 | –
96 | CC(C)CN1CCC1(C)C(=O)Nc1ccc(OC(F)F)cc1 (stereo unspecified) | -2.57 | –
97 | CCOC(=O)c1ccccc1NC(=O)c1nn(-c2ccc(OC)c(Cl)c2)c(=O)c2c1c1ccccc1n2C | -2.72 | –
98 | O=C(Cn1nc(C(F)(F)F)c2c1CCC2)NCc1ccc(F)cc1 | – | 11.6 µM (active)
99 | O=C(CSc1nc(C2CC2)nc2ccccc12)Nc1cccc(O)c1 | -5.09 | –
100 | Cc1ccccc1-c1ccc2c(c1)O[C@@H](CN(C)Cc1ccc(C(=O)O)cc1)[C@@H](C)CN([C@H](C)CO)S2(=O)=O | -0.477 | –
101 | COc1ccc(C(=O)Nc2ccccc2C(=O)N2CCN(c3ccccc3)CC2)cc1 | 2.33 | –
